In PubChem BioAssay (NCI):
This is part of a sample that, as a whole, favours compounds with a hit. Of some 79,000 tested, about 15% had one in any assay. Rule as the data show it: active = growth inhibition above about 70%; inactive = the rest.

Columns and labels:
[1] = NCI Yeast Anticancer Drug Screen. Data for the rad50 strain (AID 155);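 also: 0% = growth of vehicle-only cultures of the same strain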; details: S. cerevisiae rad50 strain growth inhibition; at 50.0 µM; hits give high values
Summary of the method: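 Cells are treated with compound, grown, and their growth is then scored against vehicle-only cultures of the same repair-deficient yeast strain.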

[2] = NCI Yeast Anticancer Drug Screen. Data for the mec2-1 strain (AID 157); details: S. cerevisiae mec2-1 strain, at 50.0 µM, hits give high values
Summary of the method: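 Compounds were applied to mec2-1 yeast cells. Their growth was then compared with that of vehicle-treated cultures to give growth inhibition.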

[3] = NCI Yeast Anticancer Drug Screen. Data for the sgs1 mgt1 strain (AID 161);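 also: 0% = growth of cultures given vehicle only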; details: S. cerevisiae sgs1 mgt1 strain, at 50.0 µM, hits give high values
Summary of the method: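 Percent growth inhibition was derived by comparing compound-exposed mutant yeast with vehicle-exposed cultures. The strain carries alterations in DNA damage repair.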

[4] = NCI Yeast Anticancer Drug Screen. Data for the cln2 rad14 strain (AID 165);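 also: 0% = growth equal to vehicle treated cultures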; details: S. cerevisiae cln2 rad14 strain, at 50.0 µM, hits give high values
Summary of the method: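 Strain: cln2 rad14 yeast, altered in cell cycle control and DNA damage repair. Read-out: growth inhibition vs vehicle.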

[5] = NCI Yeast Anticancer Drug Screen. Data for the bub3 strain (AID 167); details: S. cerevisiae bub3 mutant strain, at 50.0 µM, hits give high values
Summary of the method: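 Part of a panel of yeast mutants defective in DNA damage repair or cell cycle regulation. Each strain is grown with compound, and inhibition is calculated relative to solvent-treated cultures.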

[6] = NCI Yeast Anticancer Drug Screen. Data for the mlh1 rad18 strain (AID 175); details: S. cerevisiae mlh1 rad18 strain growth inhibition; at 50.0 µM; hits give high values
Summary of the method: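 A repair-deficient yeast strain is exposed to test compound, and growth is scored relative to vehicle-treated controls.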

Measured: growth inhibition

C=CC[N+](CC)(CC)CC
inactive: [1] 12.3% | [2] -0.45% | [3] 2.35% | [4] 12.3% | [5] 19.4% | [6] 13.3%

c1ccc(-n2nc3ccc4nonc4c3n2)cc1
inactive: [1] -17.9% | [2] -20.8% | [3] -10.5% | [4] 7.4% | [5] -0.05% | [6] -1.55%

C=CC[N+]12CC=C3COC(=O)C(C)(O)C(C)(O)C(C)C(=O)OC(CC1)C32 (stereo not drawn)
inactive: [1] 0.4% | [2] -0.2% | [3] 0.4% | [4] -25.9% | [5] -3.55% | [6] -5.65%

Cn1c([N+](=O)[O-])cnc1COS(=O)(=O)c1cccnc1
inactive: [1] 6.05% | [2] -9.15% | [3] 25.8% | [4] 11.1% | [5] 16.8% | [6] 15.6%

CC(C)NC(=O)CS(=O)(=O)c1ccc(N)cc1
inactive: [1] -2.3% | [2] -11.8% | [3] 2.1% | [4] -0.3% | [5] 30% | [6] 7.7%

CC(/C=N/NC1=NCCCN1)=N\NC1=NCCCN1
inactive: [1] -7.05% | [2] -8.75% | [3] -14.3% | [4] 8.25% | [5] 2.9% | [6] -12.2%

CCOC(=O)CC(C(C)=O)C(=O)OCC (stereo not drawn)
inactive: [1] 14.9% | [2] 12.3% | [3] -3.55% | [4] -29.6% | [5] 5.6% | [6] -1.4%

CCC1=C/C(=N/O)C(C)=CC1(C)C(Cl)(Cl)Cl (stereo not drawn)
inactive: [1] 25.7% | [2] 7.65% | [3] 10% | [4] 17.2% | [5] 17.9% | [6] 48.5%

C/C(=N\n1cc(-c2ccccc2)nc1N)c1ccccc1
inactive: [1] -2.8% | [2] 4.2% | [3] 6% | [4] 13.5% | [5] 20.6% | [6] 13.1%

C=CCCCCCCCCC(N)=O
inactive: [1] -12.6% | [2] -8.4% | [3] 4.15% | [4] -1.8% | [5] 13.2% | [6] -14.6%

O=c1[nH]nc(NC2Nc3ccccc3N2)c2ccccc12
inactive: [1] 17.3% | [2] 15.1% | [3] 9.15% | [4] -19.2% | [5] 6.6% | [6] 13.4%

Cc1ccccc1N=C(N)NC#N
inactive: [1] -14% | [2] -31.9% | [3] -15.1% | [4] -4.65% | [5] -13.2% | [6] -49.7%

Cc1ccc(NC(=O)C(C)S)cc1 (stereo not drawn)
inactive: [1] 24.6% | [2] 11.6% | [3] 29.1% | [4] 38.6% | [5] 25.7% | [6] 32.4%

COC(=O)c1ccccc1C1CN=NC12Cc1ccc3c(c1C2=O)CCC3 (stereo not drawn)
inactive: [1] -0.85% | [2] -3.55% | [3] 1.75% | [4] -7.3% | [5] 7.1% | [6] 16.7%

Cn1c2ccccc2c(=O)c2c(O)cc3c(c21)C=CC1(CCCCC1)O3
inactive: [1] -4.75% | [2] 11.4% | [3] -2.25% | [4] 19.1% | [5] -5.65% | [6] 25.1%

O=C1c2ccccc2-c2oc(=O)c3ccccc3c21
inactive: [1] -19.9% | [2] -1.5% | [3] -6.05% | [4] -17.2% | [5] 2.2% | [6] -15.9%

CC(C)=C/C(C)=N/Nc1ccc([N+](=O)[O-])cc1[N+](=O)[O-]
inactive: [1] 5.9% | [2] 5.6% | [3] 13.5% | [4] 2.05% | [5] 12.8% | [6] -0.2%

O=C1C(NS(=O)(=O)c2ccccc2)=C(N(Cc2ccccc2)Cc2ccccc2)C(=O)c2ccccc21
inactive: [1] 9.1% | [2] 7.4% | [3] 26.1% | [4] 2.1% | [5] 8.95% | [6] -6.75%

CCCCCCCCC[N+]12CC[N+](CCCCCCCCC)(CC1)CC2
inactive: [1] 8.2% | [2] 15.2% | [3] -4.9% | [4] 2.15% | [5] 8.8% | [6] 5.25%

CCCCCOC(=O)c1cc2ccccc2cc1O
inactive: [1] -3% | [2] -8.05% | [3] -8.95% | [4] -39.6% | [5] 30.1% | [6] -7.8%

O=[N+]([O-])c1ccc(Cl)c(N=Nc2ccccn2)c1
inactive: [1] 20.2% | [2] -14.9% | [3] 21.4% | [4] -36.9% | [5] -10% | [6] 18.6%

O=C1OCCCC1(Cc1ccccc1)Cc1ccccc1
inactive: [1] 44.6% | [2] -7.7% | [3] 37.4% | [4] -16.1% | [5] 39.6% | [6] 16.5%

O=C(O)c1ccccc1CC(Cc1ccc2c(c1)CCC2)C(=O)O (stereo not drawn)
inactive: [1] -7.55% | [2] -2.25% | [3] -37% | [4] -5.15% | [5] -17.6% | [6] -6%

CN(NC1=NCCO1)c1ccc2ccccc2c1
inactive: [1] -46.3% | [2] -22.4% | [3] -15.8% | [4] -23.5% | [5] -21.4% | [6] -46.1%

CCCC(O)C(=O)C(CCC)N(CC)CC (stereo not drawn)
inactive: [1] 2.5% | [2] -6.85% | [3] 6.65% | [4] 18.7% | [5] 11.1% | [6] -4.9%

COC(=O)C1CCCC(=O)C1C(=O)OC (stereo not drawn)
inactive: [1] 1.35% | [2] 0.3% | [3] -3.45% | [4] -36.2% | [5] -23% | [6] 2.05%

CC1CCCCNC1=S (stereo not drawn)
inactive: [1] -6.95% | [2] 19.6% | [3] 19.9% | [4] 6.6% | [5] 17.8% | [6] 27.1%

COc1cccc2c1[C@H]1CO[C@H]3C4C[C@H](C(=O)O)C([C@@H](C2)N13)N4C (stereo partly drawn)
inactive: [1] 3.25% | [2] 4.4% | [3] 8.35% | [4] -12.1% | [5] -4.7% | [6] -2.5%

Cc1ccc(SCC(OCn2cnc3c(Cl)nc(N)nc32)[C@H](C)F)cc1 (stereo partly drawn)
inactive: [1] 32.2% | [2] 23.4% | [3] 56.5% | [4] 24.9% | [5] 66% | [6] -50.9%

CCOC(=O)C(Cc1ccccc1)NC(=O)c1[nH]cnc1/N=N/N(C)C (stereo not drawn)
inactive: [1] 44% | [2] -44% | [3] -29.4% | [4] -2.05% | [5] 2.8% | [6] -22.3%

NS(=O)(=O)c1ccc(NC(=O)/C=C\C(=O)O)cc1
inactive: [1] -15.6% | [2] -27.2% | [3] 17.1% | [4] -1.4% | [5] -4.2% | [6] -9.6%

O=C(Nc1cc(Cl)c(I)cc1Cl)C(F)(F)F
inactive: [1] 55.4% | [2] 10.8% | [3] 29.7% | [4] -8.35% | [5] 7.05% | [6] 18.8%

Cc1nc(Br)c([N+](=O)[O-])[nH]1
inactive: [1] 6.9% | [2] -6.4% | [3] -2.4% | [4] -47.9% | [5] -9.75% | [6] 4.8%

CC(C)(NC(=O)OCc1ccccc1)C(=O)OC(=O)C(C)(C)NC(=O)OCc1ccccc1
inactive: [1] -15.9% | [2] 21.1% | [3] 5.85% | [4] 13.8% | [5] 2.15% | [6] -19.4%

CC(=O)Nc1ccc2cc(-c3ccc(Cl)cc3)c3nnnn3c2n1
inactive: [1] 14.3% | [2] 4.85% | [3] 25.8% | [4] -53.1% | [5] 0.9% | [6] 17.8%

O=C(O)C1CSC2(CCCC2)N1 (stereo not drawn)
inactive: [1] 16.6% | [2] 4.15% | [3] 12.1% | [4] 4.35% | [5] 5.7% | [6] -1.6%

Cn1c(=Nc2ccc(Cl)cc2)sc2ccccc21
inactive: [1] -8.65% | [2] -31.2% | [3] -21.4% | [4] -36.9% | [5] 1.2% | [6] -21.9%

CC(=O)NC1=NC(=O)/C(=C/c2ccc(/C=C3/C(=O)N=C(NC(C)=O)N3C)cc2)N1C
inactive: [1] -20.6% | [2] 11% | [3] 14.4% | [4] 35.6% | [5] -9.05% | [6] -27.2%
